Structures are written as SMILES. Results filed as inconclusive are left out. The source made the active and inactive calls. Calls come from the whole dose curve; as a rule, active = well fitted curve in the direction sought with a large enough effect; inconclusive = small, poorly fitted or top-dose-only effect, or another doubt; inactive = no such curve, though single readings can be large; an effect the other way counts as inactive or inconclusive.

Test [1] in a line: qHTS for Inhibitors of the Aldehyde Dehydrogenase Family (ALDH1A2, ALDH1A3, ALDH2, ALDH3A1) (AID 2061307). For Potency: test system not described further here; potency is the fitted concentration of half-maximal effect. Note: nearly all actives have a fitted effect of over 50% in size. In general terms: Quantitative high-throughput screening tests each substance at several concentrations.
For test [2], the target named is Aldehyde dehydrogenase, mitochondrial (Homo sapiens) (UniProt P05091). Description: qHTS for Inhibitors of the Aldehyde Dehydrogenase Family (ALDH2) Primary screen (AID 2061308). Note: nearly all actives have a fitted effect of over 55% in size. Note: potency is the fitted concentration of half-maximal effect.
Test [3] concerns the target Retinaldehyde dehydrogenase 3 (Homo sapiens) (UniProt P47895). Description: qHTS for Inhibitors of the Aldehyde Dehydrogenase Family (ALDH1A3) Confirmatory screens (AID 2061311). Note: nearly all actives have a fitted effect of over 60% in size. Note: potency is the fitted concentration of half-maximal effect.
Test [4] addresses Retinal dehydrogenase 2 (Homo sapiens) (UniProt O94788). Description: qHTS for Inhibitors of the Aldehyde Dehydrogenase Family (ALDH1A2) Confirmation screens (AID 2061314). Note: nearly all actives have a fitted effect of over 65% in size. Note: potency is the fitted concentration of half-maximal effect.
Test [5] has as its target Retinaldehyde dehydrogenase 3 (Homo sapiens) (UniProt P47895). Description: qHTS for Inhibitors of the Aldehyde Dehydrogenase Family (ALDH1A3) Primary screen (AID 2061315).
Test [6] has as its target Aldehyde dehydrogenase 1A1 (Homo sapiens) (UniProt P00352). Nature of the test: qHTS for Inhibitors of the Aldehyde Dehydrogenase Family (ALDH1A1) Confirmatory screens (AID 2061316). Note: nearly all actives have a fitted effect of over 65% in size. Note: potency is the fitted concentration of half-maximal effect.
Test [7] can be described thus: BET inhibitor-based combinations targeting novel dependencies in MECOM-rearranged (r) AML: SET-2 cell line (AID 2202231). Note: potency is the fitted concentration of half-maximal effect; nearly all actives have a fitted effect of over 35% in size. To be noted: SET-2 AML cells viability, CellTiter-Glo luminescence, 48 h; viability: stronger effect = lower value, concentration not given here. In short, it runs like this:
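Viability of cells (500 per well) is scored by luminescent CellTiter-Glo at 48 hr post-dosing. Eleven-point titrations are normalized to DMSO and empty controls and reduced to AUC values.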
For orientation: Cellular ATP, detected with luciferase, serves as a proxy for viable cell number.

Test [8] is described as follows: BET inhibitor-based combinations targeting novel dependencies in MECOM-rearranged (r) AML: MV-4-11 cell line (AID 2202233). Note: potency is the fitted concentration of half-maximal effect; nearly all actives have a fitted effect of over 45% in size. The gist of the method: (§1)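 Using pin-tool transfer, drugs were added in 11 doses to cells (500/well), incubated 48 hr, and assessed with CellTiter-Glo. Z-AUC is a mean-centring transformation applied separately to each screened line.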
Test [9] is described as follows: BET inhibitor-based combinations targeting novel dependencies in MECOM-rearranged (r) AML: HNT-34 cell line (AID 2202234). Note: potency is the fitted concentration of half-maximal effect; nearly all actives have a fitted effect of over 35% in size. The gist of the method: as §1

As to `O=C1Nc2c(Cl)cccc2/C1=C\c1cc(Cl)c(O)c(Cl)c1`, the Potency in test [1] is 1.79 µM (active); in [4], 25.2 µM (active); in test [6], 7.12 µM (active). Besides, the Potency result in test [2], in test [3] and in test [5] was “inactive” in each case.

With `COc1ccc(C2Nc3ccccc3C(=O)N2Cc2ccccc2C)cc1COc1ccc(NC(C)=O)cc1` (centres undefined), the Potency in test [1] was 1.79 µM (active); in test [3], 17.9 µM (active); in test [4] it was 17.9 µM (active); in test [6], 25.2 µM (active). The Potency result in test [2] and in test [5] was “inactive” throughout.

For `NC(=O)C1CCN(c2ncc(-c3ccc(Br)cc3)s2)CC1`, the values for the Potency in [1], in test [3] and in [6] were 5.65 µM (active), 22.4 µM (active) and 11.3 µM (active), respectively. For the same compound, the Potency entry in test [2], in [4] and in test [5] was “inactive” in each case.

Turning to `CCOC(=O)c1ccc2c(c1)c(C(C)=O)c(C)n2-c1ccc(OC)cc1`, the Potency result in [1], in [2], in test [3], in [4], in test [5] and in test [6] was “inactive” in each case.

With `NC(=O)C1CCN(c2ncc(-c3ccc4c(c3)OCO4)s2)CC1`, the Potency in test [1] is 5.04 µM (active); in [3], 17.8 µM (active); in [6], 12.7 µM (active). Also, the Potency entry in [2] and in test [4] was “inactive” throughout.

On to `Cc1ccc(S(=O)(=O)Nc2cnccc2C(=O)Nc2nc(-c3ccc4c(c3)CCCC4)cs2)cc1`, for which the Potency in [1] is 22.5 µM (active); in test [4] it was 8.96 µM (active); in test [6], 11.3 µM (active). Also, the Potency result in [2], in test [3] and in test [5] was “inactive” each time.

As for `COc1ccc(-n2c(C)c(C(C)=O)c3ccccc32)cc1`, the Potency in test [1] was 0.4 µM (active); in test [3] it was 15.8 µM (active). In addition, the Potency result in test [2], in test [4] and in test [5] was “inactive” throughout.

Turning to `Oc1ccc(CNc2cc(C(F)(F)F)ccn2)c2cccnc12`, the Potency in test [1] is 20.1 µM (active); in [3] it was 5.65 µM (active); in test [4], 7.12 µM (active); in test [6], 11.3 µM (active). Further, the Potency entry in test [2] is “inactive”.

Turning to `O=C(O)c1cccc(-n2cccc2/C=C2/C(=O)N(Cc3ccc(F)cc3)C(=O)N2Cc2ccc(F)cc2)c1`, in test [1], the Potency is 14.2 µM (active). The Potency entry in test [2], in [3], in test [4], in [5] and in [6] was “inactive” throughout.

On to `CN(CC(=O)Nc1cccc(N2CCOCC2)c1)Cc1c(O)ccc2ccccc12`, for which the Potency in test [1] was 5.65 µM (active); in test [3], 12.7 µM (active); in test [4] it was 11.3 µM (active); in test [6], 4 µM (active). Also, the Potency entry in test [2] and in test [5] was “inactive” throughout.

On to `Cc1c(C(=O)OCC2CCCCO2)[nH]c2c1C(=O)CC(c1ccco1)C2` (centres undefined), for which the Potency entry in test [1], in test [2] and in test [5] was “inactive” throughout. For the same compound, the Potency in test [3] was 14.1 µM (active); in test [4], 7.12 µM (active); in [6], 1.42 µM (active).

Turning to `O=C([C@@H]1CCCN(c2ccc3[nH]c(C4(n5cc(Cl)cn5)CC4)nc3n2)C1)N1CCCC1`, the Potency result in [1], in test [2], in test [3], in test [5] and in test [6] was “inactive” throughout.

Consider `CC(C)(Nc1nc(-c2ccccc2C(F)(F)F)nc2ccccc12)c1ccc(-c2cccc(C(F)(F)F)c2)cc1`, for which the Potency entry in test [1], in test [2], in [3] and in test [5] was “inactive” throughout.

Turning to `COc1ccc(C2Nc3ccccc3C(=O)N2Cc2ccncc2)cc1COc1ccc(NC(C)=O)cc1` (centres undefined), the Potency in test [1] was 3.57 µM (active); in test [4] it was 5.04 µM (active). The Potency entry in test [2] and in test [5] was “inactive” each time.

With `c1csc(CNc2ccc(N3CCOCC3)cc2)c1`, the Potency entry in [1] and in test [2] was “inactive” in each case. Also, the Potency in test [4] was 22.5 µM (active).

For `Cc1ccc(OCCn2c3c(c4ccccc42)CN(C(=O)C2CCCCC2)CC3)cc1`, the results for the Potency in test [1], in test [3] and in test [6] were 1.59 µM (active), 11.3 µM (active) and 2.01 µM (active), respectively. The Potency entry in [2] and in [5] was “inactive” throughout.

`Cc1csc(CN(C)c2ncnc3ccc(-c4ccc5c(c4)OCO5)cc23)n1`: the Potency is 0.201 µM (active) in test [1], 25.1 µM (active) in [3] and 12.7 µM (active) in test [6]. Moreover, the Potency entry in test [2] and in test [5] was “inactive” throughout.

As to `CC(=O)Nc1sc2c(c1-c1nc3ccccc3s1)CN(C(C)C)C2`, the Potency result in test [1], in test [2], in [3] and in test [5] was “inactive” throughout.

Regarding `O=c1[nH]c(CN2CCOCC2)nc2sc3c(c12)CCCC3`, the Potency result in test [1], in test [2], in [3], in [5] and in test [6] was “inactive” each time.

As to `CN(C)CCCNc1ccc(NC(=O)c2cccs2)cn1`, the Potency result in [1], in test [2] and in test [5] was “inactive” throughout. Further, the Potency in test [4] is 5.65 µM (active).

Turning to `CN(C)c1ccc(C(=O)NCC(=O)OC(C(=O)Nc2cc(C(F)(F)F)ccc2Cl)c2ccccc2)cc1` (centres undefined), the Potency result in [1], in test [2] and in test [5] was “inactive” throughout. For the same compound, in test [3], the Potency is 11.3 µM (active).

With `Nc1ccccc1OC1=NS(=O)(=O)c2ccccc21`, the Potency entry in test [1], in [4] and in test [5] was “inactive” throughout. Further, the Potency in [2] is 2.51 µM (active).

In the case of `CN(C)[C@H]1CCN(c2cccc(Nc3nn4c(=O)c5ccccc5nc4s3)c2)C1`, the Potency entry in [1], in test [2] and in test [5] was “inactive” in each case. The Potency in test [3] was 3.18 µM (active); in test [6], 5.04 µM (active).

With `Cc1ccc2nc3sc(C(=O)N4CCCCC4)cc3cc2c1`, the Potency in test [1] was 11.3 µM (active); in test [3], 12.7 µM (active). Further, the Potency entry in [2] and in [5] was “inactive” throughout.

With `Nc1nccc(-c2c(-c3ccc(F)cc3)ncn2C2CCCCC2)n1`, the Potency result in test [1], in test [2], in test [3] and in [5] was “inactive” throughout. The figures for the Potency in test [7], in test [8] and in test [9] were 20.9 µM (active), 16.6 µM (active) and 20.9 µM (active), respectively.

For `Cc1ccc(-c2cnn(CC(=O)NCCc3ccccc3)c(=O)c2)cc1`, the Potency in test [1] was 12.7 µM (active); in test [3] it was 14.1 µM (active). Further, the Potency result in [2] and in test [5] was “inactive” in each case.

Take `N#Cc1cnc(NS(=O)(=O)c2ccc(NC(=O)Cc3ccc(Cl)c(Cl)c3)cc2)s1`: in test [1], the Potency was 25.2 µM (active). Besides, the Potency entry in test [2], in test [3], in [5] and in test [6] was “inactive” throughout.

For `N#Cc1nc(Nc2ccc3ccccc3c2)nc(NC2CCCC2)n1`, the Potency entry in test [1], in test [2] and in test [5] was “inactive” in each case. Besides, the Potency in [4] is 22.5 µM (active).

These data come from PubChem BioAssay (NCATS).
